For part of these data: Potency and affinity values are given separately.
How the values were obtained:
Set-up in all cases: scale not given: direction of the effect not stated beside the values
[1] = molecular target: Protein translocase subunit SecA (Escherichia coli (strain K12)) (UniProt P10408); test: Assay to Identify E. coli SecA ATPase Inhibitors; assay type: functional; details: 30 µM
[2] = molecular target: T1, Ubiquitin-activating enzyme e1, putative (Leishmania donovani (strain BPK282A1)) (UniProt E9BSI1); test: Leishmania donovani Ubiquitin Activating Enzyme (LdE1); assay type: functional; details: 30 µM
T1 sequence (whole entry): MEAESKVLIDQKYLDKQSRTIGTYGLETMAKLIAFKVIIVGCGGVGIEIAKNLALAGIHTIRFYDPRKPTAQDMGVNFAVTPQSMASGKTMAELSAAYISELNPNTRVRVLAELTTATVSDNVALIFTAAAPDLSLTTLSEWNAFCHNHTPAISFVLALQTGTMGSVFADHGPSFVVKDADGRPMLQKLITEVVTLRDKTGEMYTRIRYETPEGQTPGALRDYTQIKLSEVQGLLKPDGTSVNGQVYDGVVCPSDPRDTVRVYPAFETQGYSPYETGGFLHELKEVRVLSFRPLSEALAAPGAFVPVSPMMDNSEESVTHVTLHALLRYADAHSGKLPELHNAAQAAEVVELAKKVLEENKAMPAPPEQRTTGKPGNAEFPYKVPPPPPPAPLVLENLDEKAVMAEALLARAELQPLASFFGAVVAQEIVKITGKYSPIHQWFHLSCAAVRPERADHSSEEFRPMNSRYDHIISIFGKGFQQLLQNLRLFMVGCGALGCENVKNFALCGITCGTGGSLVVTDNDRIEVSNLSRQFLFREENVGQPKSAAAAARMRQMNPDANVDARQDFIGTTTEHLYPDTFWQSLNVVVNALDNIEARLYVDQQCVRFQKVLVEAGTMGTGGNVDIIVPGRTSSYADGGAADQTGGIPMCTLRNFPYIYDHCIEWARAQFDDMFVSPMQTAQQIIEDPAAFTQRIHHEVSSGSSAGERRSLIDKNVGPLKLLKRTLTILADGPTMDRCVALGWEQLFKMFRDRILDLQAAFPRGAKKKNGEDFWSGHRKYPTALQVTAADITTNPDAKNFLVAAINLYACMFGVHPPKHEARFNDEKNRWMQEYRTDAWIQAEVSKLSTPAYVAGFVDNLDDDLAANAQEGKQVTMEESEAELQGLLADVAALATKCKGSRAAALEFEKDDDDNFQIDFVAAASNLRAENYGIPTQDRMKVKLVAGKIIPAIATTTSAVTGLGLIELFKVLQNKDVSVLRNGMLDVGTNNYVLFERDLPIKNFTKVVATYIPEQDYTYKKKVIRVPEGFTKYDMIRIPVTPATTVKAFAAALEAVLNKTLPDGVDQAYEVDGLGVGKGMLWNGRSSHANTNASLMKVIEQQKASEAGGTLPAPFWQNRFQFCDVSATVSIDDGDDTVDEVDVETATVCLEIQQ

[3] = molecular target: T2, Aspartate--tRNA(Asp/Asn) ligase (Mycobacterium tuberculosis (strain ATCC 25618 / H37Rv)) (UniProt P9WFW3); test: Assay for Asp RNA synthetase-1 from Mycobacterium tuberculosis; assay type: functional; details: 30 µM; also: in the data most compounds retested in dose-response had high values
T2 sequence (whole entry): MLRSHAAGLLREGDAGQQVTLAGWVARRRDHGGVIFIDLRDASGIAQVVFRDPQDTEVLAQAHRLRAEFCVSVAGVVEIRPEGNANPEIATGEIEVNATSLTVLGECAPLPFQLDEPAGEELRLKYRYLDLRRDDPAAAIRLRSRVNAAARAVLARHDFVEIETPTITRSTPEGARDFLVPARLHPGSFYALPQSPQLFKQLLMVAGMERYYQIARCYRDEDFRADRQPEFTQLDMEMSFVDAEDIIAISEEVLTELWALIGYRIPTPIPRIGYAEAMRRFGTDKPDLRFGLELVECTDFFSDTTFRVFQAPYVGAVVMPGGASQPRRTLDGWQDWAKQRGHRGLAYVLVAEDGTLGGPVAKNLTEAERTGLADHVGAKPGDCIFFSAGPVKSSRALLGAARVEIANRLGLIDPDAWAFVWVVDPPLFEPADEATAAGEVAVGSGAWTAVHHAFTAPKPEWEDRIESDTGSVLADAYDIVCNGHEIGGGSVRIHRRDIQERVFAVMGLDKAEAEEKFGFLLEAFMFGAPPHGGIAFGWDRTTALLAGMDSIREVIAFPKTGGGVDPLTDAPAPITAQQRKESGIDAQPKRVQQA

[4] = molecular target: Sialic acid-binding Ig-like lectin 9 (Homo sapiens) (UniProt Q9Y336); test: Hs-Siglec9 ALPHAscreen SOP 20170721; details: 10 µM
Chain of Sialic acid-binding Ig-like lectin 9 (Homo sapiens) (Q9Y336 whole entry): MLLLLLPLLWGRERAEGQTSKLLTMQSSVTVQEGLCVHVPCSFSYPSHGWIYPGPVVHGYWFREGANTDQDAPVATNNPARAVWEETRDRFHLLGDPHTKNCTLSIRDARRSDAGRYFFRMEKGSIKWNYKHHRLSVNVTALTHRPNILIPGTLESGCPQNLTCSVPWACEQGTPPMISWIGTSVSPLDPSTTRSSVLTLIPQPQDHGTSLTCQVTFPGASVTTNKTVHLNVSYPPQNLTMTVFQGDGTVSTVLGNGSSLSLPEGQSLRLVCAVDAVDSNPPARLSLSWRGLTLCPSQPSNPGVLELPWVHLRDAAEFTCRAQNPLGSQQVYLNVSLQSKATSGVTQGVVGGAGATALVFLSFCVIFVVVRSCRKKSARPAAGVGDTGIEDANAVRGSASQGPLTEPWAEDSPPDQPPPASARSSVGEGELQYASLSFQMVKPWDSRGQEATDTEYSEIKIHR

[5] = tested on: Trypanosoma cruzi; test: Trypanosoma cruzi phosphomannomutase and mannose-1-phosphate guanylyltransferase assay; assay type: functional; details: 10 µM
[6] = molecular target: T3, Arginase-2, mitochondrial (Homo sapiens) (UniProt P78540); test: in vitro enzyme assay to detect the production of urea directly proportional to the activity of Arginase II; assay type: functional; details: 33.3 µM; also: in the data most compounds retested in dose-response had high values
T3 sequence (whole entry): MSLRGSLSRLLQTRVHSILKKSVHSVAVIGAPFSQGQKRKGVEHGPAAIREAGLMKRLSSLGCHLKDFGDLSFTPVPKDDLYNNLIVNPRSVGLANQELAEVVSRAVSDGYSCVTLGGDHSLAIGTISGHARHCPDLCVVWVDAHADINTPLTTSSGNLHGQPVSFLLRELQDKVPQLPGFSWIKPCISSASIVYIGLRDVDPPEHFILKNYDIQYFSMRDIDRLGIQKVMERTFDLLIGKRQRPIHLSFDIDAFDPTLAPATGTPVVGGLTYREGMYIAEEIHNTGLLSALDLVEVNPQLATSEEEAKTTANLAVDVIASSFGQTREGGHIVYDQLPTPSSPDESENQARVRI

[7] = molecular target: T4, Proteasome subunit beta (Trypanosoma cruzi) (UniProt O96673); test: Trypanosoma cruzi proteasome chymotrypsin-like activity (TcProtChymo) assay.; also: in the data most compounds retested in dose-response had high values; assay type: functional; details: 9.37 µM
T4 sequence (whole entry): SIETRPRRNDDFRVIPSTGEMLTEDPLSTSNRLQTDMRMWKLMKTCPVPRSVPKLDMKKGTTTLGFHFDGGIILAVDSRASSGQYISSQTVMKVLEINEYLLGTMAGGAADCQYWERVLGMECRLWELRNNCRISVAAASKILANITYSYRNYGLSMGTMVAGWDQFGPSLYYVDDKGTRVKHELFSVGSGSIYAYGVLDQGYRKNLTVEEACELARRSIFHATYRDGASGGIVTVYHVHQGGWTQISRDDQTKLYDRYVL

[8] = species: Homo sapiens; test: To identify inhibition of the IFN signalling (Jak-Stat) pathway via expression of an eGFP reporter gene under the control of an IFN-stimulated response element (ISRE) containing MxA promoter.; assay type: functional; details: 30 µM
[9] = molecular target: Shiga toxin 2 (Escherichia coli O157:H7) (UniProt P09385+P09386); test: E. coli 0.157:H7 Shiga Toxin SOP - stx2 screening assay; assay type: functional; details: 30 µM
[10] = molecular target: T5, Tyrosyl-tRNA synthetase, putative (Trypanosoma cruzi (strain CL Brener)) (UniProt Q4DSP6); test: Trypanosoma cruzi tyrosyl tRNA synthetase (TcYRS) _High Tyrosine SOP; assay type: functional; details: 30 µM; also: in the data most compounds retested in dose-response had high values
T5 sequence (whole entry): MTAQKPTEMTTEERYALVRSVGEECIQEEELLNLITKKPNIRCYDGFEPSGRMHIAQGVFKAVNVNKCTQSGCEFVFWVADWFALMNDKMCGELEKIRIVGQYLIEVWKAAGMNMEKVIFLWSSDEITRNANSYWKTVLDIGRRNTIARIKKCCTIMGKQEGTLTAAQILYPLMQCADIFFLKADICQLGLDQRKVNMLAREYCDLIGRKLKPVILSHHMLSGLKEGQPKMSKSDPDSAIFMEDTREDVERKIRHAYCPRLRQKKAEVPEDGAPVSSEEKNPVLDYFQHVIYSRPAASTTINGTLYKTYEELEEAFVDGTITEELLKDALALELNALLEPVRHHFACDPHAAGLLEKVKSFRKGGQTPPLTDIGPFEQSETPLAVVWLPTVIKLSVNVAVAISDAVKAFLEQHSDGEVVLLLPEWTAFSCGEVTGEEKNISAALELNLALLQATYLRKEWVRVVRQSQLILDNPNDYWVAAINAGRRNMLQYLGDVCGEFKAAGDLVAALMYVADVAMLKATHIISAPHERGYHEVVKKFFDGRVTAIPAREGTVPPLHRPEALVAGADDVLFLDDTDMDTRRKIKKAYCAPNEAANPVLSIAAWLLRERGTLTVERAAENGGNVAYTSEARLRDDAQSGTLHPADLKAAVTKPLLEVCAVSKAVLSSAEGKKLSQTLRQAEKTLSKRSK

[11] = molecular target: T5, Tyrosyl-tRNA synthetase, putative (Trypanosoma cruzi (strain CL Brener)); test: Trypanosoma cruzi tyrosyl tRNA synthetase (TcYRS) SOP; assay type: functional; details: 30 µM
[12] = molecular target: Chromo domain-containing protein 1 (Saccharomyces cerevisiae (strain ATCC 204508 / S288c) (Baker's yeast)) (UniProt P32657); test: ScCHD-1 Enzyme Inhibition Assay; assay type: functional; details: 30 µM; also: in the data most compounds retested in dose-response had high values
Chain of Chromo domain-containing protein 1 (Saccharomyces cerevisiae (strain ATCC 204508 / S288c) (Baker's yeast)) (P32657 whole entry, the tested form may be a part): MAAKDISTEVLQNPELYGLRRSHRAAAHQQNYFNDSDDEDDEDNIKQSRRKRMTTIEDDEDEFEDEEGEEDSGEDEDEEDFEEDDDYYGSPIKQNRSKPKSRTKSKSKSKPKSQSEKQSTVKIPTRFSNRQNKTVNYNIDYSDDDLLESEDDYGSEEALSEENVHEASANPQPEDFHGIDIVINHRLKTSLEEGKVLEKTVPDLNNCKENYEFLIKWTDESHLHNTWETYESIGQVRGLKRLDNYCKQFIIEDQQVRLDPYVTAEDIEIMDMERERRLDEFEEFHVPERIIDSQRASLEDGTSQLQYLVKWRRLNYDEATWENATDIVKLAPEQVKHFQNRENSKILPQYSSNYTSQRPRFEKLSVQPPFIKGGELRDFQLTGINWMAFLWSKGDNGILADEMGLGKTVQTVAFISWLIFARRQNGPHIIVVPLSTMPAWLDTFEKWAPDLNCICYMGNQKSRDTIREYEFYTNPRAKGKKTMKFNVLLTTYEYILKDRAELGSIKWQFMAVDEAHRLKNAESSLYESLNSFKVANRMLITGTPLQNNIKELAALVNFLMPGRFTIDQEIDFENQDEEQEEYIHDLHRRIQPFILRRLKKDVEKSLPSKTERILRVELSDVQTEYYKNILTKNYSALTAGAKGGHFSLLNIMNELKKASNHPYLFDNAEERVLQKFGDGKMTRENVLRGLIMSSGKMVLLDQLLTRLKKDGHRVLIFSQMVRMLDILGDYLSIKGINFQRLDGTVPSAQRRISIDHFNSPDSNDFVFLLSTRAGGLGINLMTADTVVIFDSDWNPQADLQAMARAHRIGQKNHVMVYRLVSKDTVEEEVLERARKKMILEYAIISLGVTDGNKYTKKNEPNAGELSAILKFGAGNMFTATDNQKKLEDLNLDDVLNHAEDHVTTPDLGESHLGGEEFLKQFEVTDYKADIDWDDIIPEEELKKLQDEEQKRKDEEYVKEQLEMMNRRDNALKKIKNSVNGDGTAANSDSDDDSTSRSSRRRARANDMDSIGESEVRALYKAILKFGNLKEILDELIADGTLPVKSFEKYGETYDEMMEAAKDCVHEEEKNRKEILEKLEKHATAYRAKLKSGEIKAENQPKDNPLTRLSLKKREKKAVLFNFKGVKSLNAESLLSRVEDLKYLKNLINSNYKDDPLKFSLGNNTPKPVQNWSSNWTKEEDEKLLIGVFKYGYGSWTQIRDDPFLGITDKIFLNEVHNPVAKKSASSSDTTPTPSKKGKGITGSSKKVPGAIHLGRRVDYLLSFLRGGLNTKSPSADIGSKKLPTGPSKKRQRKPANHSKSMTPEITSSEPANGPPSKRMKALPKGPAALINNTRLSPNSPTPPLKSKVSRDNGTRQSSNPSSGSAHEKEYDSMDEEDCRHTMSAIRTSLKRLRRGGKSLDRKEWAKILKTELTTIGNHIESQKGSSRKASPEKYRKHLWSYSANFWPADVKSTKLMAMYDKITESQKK

[13] = molecular target: AMP-activated protein kinase, AMPK (Homo sapiens) (UniProt P54646+O43741+P54619+Q9UGJ0+Q9Y478+Q13131+Q9UGI9); test: AMP-dependent Kinase enzyme assay. An in vitro enzyme assay that detects ADP turnover that is directly proportional to AMPK activity. This uses naive AMPK that is activated during the assay with MK-8722; assay type: functional; details: 30 µM

Chain of Protein translocase subunit SecA (Escherichia coli (strain K12)) (P10408 whole entry): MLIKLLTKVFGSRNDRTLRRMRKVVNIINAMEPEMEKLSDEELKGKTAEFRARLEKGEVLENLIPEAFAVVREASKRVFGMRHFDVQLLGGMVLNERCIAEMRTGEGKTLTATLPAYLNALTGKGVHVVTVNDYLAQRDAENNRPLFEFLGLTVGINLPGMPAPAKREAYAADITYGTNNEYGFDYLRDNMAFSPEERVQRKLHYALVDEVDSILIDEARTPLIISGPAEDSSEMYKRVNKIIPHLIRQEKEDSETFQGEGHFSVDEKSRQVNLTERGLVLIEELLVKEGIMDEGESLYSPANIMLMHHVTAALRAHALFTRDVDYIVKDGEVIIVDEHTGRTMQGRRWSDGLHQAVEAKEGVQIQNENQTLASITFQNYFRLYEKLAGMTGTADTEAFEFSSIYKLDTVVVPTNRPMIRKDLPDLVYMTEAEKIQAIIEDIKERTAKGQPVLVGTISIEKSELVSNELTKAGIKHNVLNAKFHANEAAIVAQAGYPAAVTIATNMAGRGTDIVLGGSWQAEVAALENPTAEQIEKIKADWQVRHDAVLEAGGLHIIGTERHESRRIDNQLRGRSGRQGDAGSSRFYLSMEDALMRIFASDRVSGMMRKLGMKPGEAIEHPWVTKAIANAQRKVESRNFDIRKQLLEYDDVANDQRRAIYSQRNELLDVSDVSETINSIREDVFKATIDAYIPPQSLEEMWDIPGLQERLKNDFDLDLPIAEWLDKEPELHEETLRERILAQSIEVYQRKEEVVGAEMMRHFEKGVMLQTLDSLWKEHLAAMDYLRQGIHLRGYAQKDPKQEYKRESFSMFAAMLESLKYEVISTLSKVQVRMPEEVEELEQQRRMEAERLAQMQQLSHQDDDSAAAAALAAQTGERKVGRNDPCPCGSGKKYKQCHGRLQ

SMILES	Percent Effect [1] [%]	Percent Effect [2] [%]	Percent Effect [3] [%]	Percent Effect [4] [%]	Percent Effect [5] [%]	Percent Effect [6] [%]	Percent Effect [7] [%]	Percent Effect [8] [%]	Percent Effect [9] [%]	Percent Effect [10] [%]	Percent Effect [11] [%]	Percent Effect [12] [%]	Percent Effect [13] [%]
CN1CCC2(CC1)C(=O)N(CC1CC1)c1ccccc12	-2.83	9.09	-2.3	-0.296	-1.69	3.65	1.12	2.83	4.66	-0.966	0	-9.03	
CCC(O)CN1CCN(C(=O)Cc2cc(Cl)ccc2OC)CC1 (configuration not stated)	1.11	13	-1.9	12.1	-1.31	-3.89	4.04	13.4	-9.78	4.9	21.2	-7	
CNCCc1nc2cc(F)ccc2[nH]1	-3.21	0	5.99	-3.69	-6.13	5.21	5.23	4.18		-4.92	-8.64	-3.45	-8.1
CC(C)c1nccc([C@H]2C[C@@H]3CCN(Cc4ccoc4)C[C@H]3O2)n1	-3.97	-6.49	-4.77	-2.81	6.13	-6.48	16.7	-14.2	3.27	5.79	0	-1.73	
COc1cccc([C@@H]2CCN(Cc3ccc4ccccc4n3)C[C@H]2O)c1	-6.38	5.41	-2.79	14.7	4.56	18.5	9.76	1.68	-2.3	7.98	19.5	-2.92	
C[C@@H]1C(=O)NC[C@H]2CN(Cc3ccsc3)C[C@H]21	-2.31	3.9	-1.43	1.3	1.88	-0.457	-4.55	-3.55	-20.9	6.76	10	-9.75	
CN(C)CCN1CCCC12CCN(C(=O)c1cccnc1)CC2	-0.609	3.9	1.98	-1.37	0.563	4.11	8.5	-12.2	-15.3	3.87	7.5	1.23	
CCc1nc(CC(=O)N2CCCC2CN2CCCC2)cs1 (configuration not stated)	-0.0825	0	-3.69	1.63	-2.01	5.32	11.1	-4.98	-5.61	2.63	2.56	-5.66	
Cc1cccc(CN2CC[C@H]3[C@H]2CCN3Cc2cnn(C)c2)n1	-6.02	3.9	-3.89	2.88	0.75	-0.457	-2.15	34	-8.6	-1.93	-10	1.01	
O=C1CO[C@@H]2CN(Cc3cccs3)C[C@H]2N1Cc1ccncc1	-2.47	14.3	9.56	-8.26	-2.63	10.9	21.8	-2.63	-17.5	12.1	10.3	3.61	
C[C@@H]1CN(Cc2ccsc2)C[C@]12CCN(Cc1cccnc1)C2=O	-4.41	1.3	-1.62	1.42	-1.69	1.37	-4.03	25.2	-6.36	0	-10	-0.115	

— ChEMBL document CHEMBL3988442, “University of Dundee, Small-Polar-MMV Screening Library” (2021)
